Where “and” joins values, the source holds several entries; their conditions need not be identical. Identical values can stand only once. Results filed as inconclusive are left out. A call without a number means that no potency is given here. A number with no mark means an inactive call. Calls of active or inactive are those of the source. Calls come from the whole dose curve; as a rule, active = well fitted curve in the direction sought with a large enough effect; inconclusive = small, poorly fitted or top-dose-only effect, or another doubt; inactive = no such curve, though single readings can be large; an effect the other way counts as inactive or inconclusive.
Assays:
[1] = Viability qHTS for spleen associated tyrosine kinase inhibitor (SYKi) naive MV4-11 cells (AID 1963823); note: nearly all actives have a fitted effect of over 40% in size
Summary of the method: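 Luminescence from CellTiter-Glo, developed 10 min at room temperature, gave viability of MV4-11 cells never exposed to SYK inhibitor. Cells (500/well) had been incubated with compounds for 72 hr under standard culture conditions.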

[2] = Viability qHTS for spleen associated tyrosine kinase inhibitor (SYKi) drug resistant MV4-11 cells (AID 1963824); note: nearly all actives have a fitted effect of over 35% in size
Summary of the method: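 SYK inhibitor-resistant MV4-11 AML cells, 500 per well, added to predispensed compounds and incubated 72 hr at 37 C, 5% CO2. Viability measured by CellTiter-Glo luminescence after 10 min at room temperature.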

[3] = Quantitative highthroughput screen to assess conditional lethalithy of NOMO1 cells grown in RPMI1640 with untreated serum (RPMI+s) (AID 1963876); note: nearly all actives have a fitted effect of over 35% in size
Summary of the method: (§1)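 Each medium arm—HPLM with 10% dialyzed FBS, or RPMI1640 with 5 mM glucose and 10% untreated or dialyzed FBS—was screened against an 11-point, 3-fold compound titration for 48 h at 37 °C, with CellTiter-Glo luminescence as endpoint.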

[4] = Quantitative highthroughput screen to assess conditional lethalithy of NOMO1 cells grown in RPMI1640 with dialyzed fetal bovine serum (RPMI+ds) (AID 1963877); note: nearly all actives have a fitted effect of over 30% in size; for Viability: series mostly up to about 46 µM
Summary of the method: as §1

[5] = Quantitative highthroughput screen to assess conditional lethalithy of NOMO1 cells grown in Human Plasma-Like Medium with dialyzed fetal bovine serum (HPLM+ds) (AID 1963878); note: nearly all actives have a fitted effect of over 35% in size
Summary of the method: as §1

[6] = Quantitative highthroughput screen to assess conditional lethalithy of P12 Ichikawa cells grown in Human Plasma-Like Medium with dialyzed fetal bovine serum (HPLM+ds) (AID 1963879); settings: Potency: viability; note: nearly all actives have a fitted effect of over 35% in size; for Viability: series mostly up to about 46 µM
Summary of the method: as §1

[7] = Cellular viability qHTS for adrenocortical cancer (ACC) cell line SW-13 (AID 1963989); settings: SW-13 ACC cells viability, CellTiter-Glo, 48 h; activity (max response): hits give low values; note: nearly all actives have a fitted effect of over 65% in size;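 for activity (max response): cells grown in serum-free medium with ITS supplement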
Summary of the method: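 Viability was read as CellTiter-Glo luminescence after 48 h compound treatment (up to 46 uM final) of SW-13 cells grown serum-free; titration curves were fit with a four-parameter logistic model to give IC50 and efficacy.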

[8] = Quantitative highthroughput screen to assess conditional lethalithy of P12 Ichikawa cells grown in RPMI1640 with dialyzed fetal bovine serum (RPMI+ds) (AID 1963880); settings: Potency: P12-Ichikawa viability; note: nearly all actives have a fitted effect of over 35% in size
Summary of the method: as §1

[9] = Quantitative highthroughput screen to assess conditional lethalithy of P12 Ichikawa cells grown in RPMI1640 with untreated serum (RPMI+s) (AID 1963881); settings: Potency: viability; note: nearly all actives have a fitted effect of over 35% in size; for Viability: series mostly up to about 46 µM
Summary of the method: as §1

[10] = Quantitative highthroughput screen to assess conditional lethalithy of SEM cells grown in RPMI1640 with unreated serum (RPMI+s) (AID 1963883); note: nearly all actives have a fitted effect of over 35% in size
Summary of the method: as §1

[11] = Quantitative highthroughput screen to assess conditional lethalithy of SEM cells grown in RPMI1640 with dialyzed fetal bovine serum (RPMI+ds) (AID 1963884); note: nearly all actives have a fitted effect of over 35% in size; for Viability: series mostly up to about 46 µM
Summary of the method: as §1

[12] = Cellular viability qHTS for adrenocortical cancer (ACC) cell line NCI-H295R (AID 1963990); note: nearly all actives have a fitted effect of over 60% in size
Summary of the method: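 CellTiter-Glo ATP luminescence, read 48 h after compound addition, measured viability of NCI-H295R adrenocortical cells grown serum-free with ITS. Final concentrations spanned up to 46 uM. Data normalized to DMSO and doxorubicin, fitted for IC50 and maximal response.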

[13] = Quantitative highthroughput screen to assess conditional lethalithy of SEM cells grown in Human Plasma-Like Medium with dialyzed fetal bovine serum (HPLM+ds) (AID 1963882); note: nearly all actives have a fitted effect of over 35% in size; for Viability: series mostly up to about 46 µM
Summary of the method: as §1
Potency is the fitted concentration of half-maximal effect.

Row | Structure (SMILES) | Potency [1] | Potency [2] | Potency [3] | Potency [4] | Potency [5] | Potency [6] | activity (max response) [7] | Potency [8] | Potency [9] | Potency [10] | Potency [11] | Potency [7] | Potency [12] | Potency [13]
1 | OCc1ccc(-c2nn(Cc3ccccc3)c3ccccc23)o1 | 5.25 µM (active) | 4.68 µM (active) | 13.2 µM (active) | 16.6 µM (active) | 16.6 µM (active) | inactive | -19% |  |  |  |  |  |  | 
2 | C=CC(=O)N1CCc2ccc(-n3c(=O)ccc4cnc5ccc(-c6cnn(C)c6)cc5c43)cc21 | 0.632 µM (active) | 0.091 µM (active) | 7.43 µM (active) | 4.69 µM (active) | 3.72 µM (active) |  |  | 7.43 µM (active) | 7.43 µM (active) | 3.32 µM (active) | 3.32 µM (active) | 3.58 µM (active) | 0.506 µM (active) | 
3 | N#CC1(c2ccc(NC(=O)c3cccnc3NCc3ccncc3)cc2)CCCC1 | 2.31 µM (active) | 5.17 µM (active) | inactive | inactive | inactive |  | -5.11% | inactive | inactive | inactive | 1.66 µM (active) |  | inactive | inactive
4 | C[C@H]1COC2=C1C(=O)C(=O)c1c2ccc2c1CCCC2(C)C | 5.9 µM (active) | 5.25 µM (active) | inactive | inactive | inactive |  | -2.17% | inactive | inactive | 2.35 µM (active) | 13.2 µM (active) |  |  | 
5 | CCC(C)SSc1ncc[nH]1 (configuration not stated) | 9.34 µM (active) | 8.33 µM (active) | 18.7 µM (active) | 23.5 µM (active) | 14.8 µM (active) |  |  | 13.2 µM (active) | 18.7 µM (active) |  |  |  | 20 µM (active) | 
6 | CN1CCC(COc2cnc(-c3cccc(Cn4nc(-c5cccc(C#N)c5)ccc4=O)c3)nc2)CC1 | 7.42 µM (active) and 8.2 µM (active) | 7.42 µM (active) and 13 µM (active) | inactive | inactive | inactive |  |  | inactive | inactive | inactive | inactive |  | 25.1 µM (active) | 
7 | COC(=O)C1C2CC3c4[nH]c5cc(OC)ccc5c4CCN3CC2CC(OC(=O)c2cc(OC)c(OC)c(OC)c2)C1OC (configuration not stated) | 16.6 µM (active) | 11.8 µM (active) | inactive | inactive | inactive |  | -10.6% | inactive | inactive | inactive | inactive |  |  | inactive
8 | CCCCNc1cc(C(=O)O)cc(S(N)(=O)=O)c1Oc1ccccc1 | inactive | inactive | inactive | inactive | inactive |  | 16.2% and -1.57% | inactive | inactive | inactive | inactive |  | inactive | inactive
9 | Clc1ccc(C(Cn2ccnc2)OCc2c(Cl)cccc2Cl)c(Cl)c1 (configuration not stated) | 16.8 µM (active) and 8.33 µM (active) | 21.1 µM (active) and 8.33 µM (active) | inactive | inactive | inactive | inactive |  |  |  | inactive | inactive |  | 25.1 µM (active) | inactive
10 | Oc1ccc2ccccc2c1SSc1c(O)ccc2ccccc12 | 5.9 µM (active) and 11.6 µM (active) | 5.25 µM (active) and 9.2 µM (active) | inactive | inactive | inactive | inactive |  |  |  |  |  |  | 31.6 µM (active) | 
11 | CO[C@@H]1C(N(C)C(=O)c2ccccc2)C[C@H]2O[C@]1(C)n1c3ccccc3c3c4c(c5c6ccccc6n2c5c31)C(=O)NC4=O (some centres not stated) | 0.148 µM (active) | 0.332 µM (active) | 14.8 µM (active) | 14.8 µM (active) | 9.35 µM (active) |  |  |  |  | 1.87 µM (active) | 3.72 µM (active) |  |  | 4.69 µM (active)
12 | CC#C[C@]1(O)CC[C@H]2[C@@H]3CCC4=CC(=O)CCC4=C3[C@@H](c3ccc(N(C)C)cc3)C[C@@]21C | 18.6 µM (active) | 21.1 µM (active) and 16.6 µM (active) | 6.62 µM (active) | 7.43 µM (active) | 8.33 µM (active) | 9.35 µM (active) |  |  |  |  |  |  | 20.6 µM (active) and 25.1 µM (active) | 
13 | CN1c2ccccc2C(=O)N2CCc3c([nH]c4ccccc34)C21 (configuration not stated) | 1.64 µM (active) | 1.16 µM (active) | inactive | inactive | inactive |  |  | inactive | inactive | inactive | inactive | 2.24 µM (active) | 1.78 µM (active) | inactive
14 | Cc1cnc(C(=O)O)c[n+]1[O-] | inactive | inactive | inactive | inactive | inactive |  | -15.7% | inactive | inactive | inactive | inactive |  | inactive | inactive

Reference: PubChem BioAssay (NCATS)
